In PubChem BioAssay (NCI):
The panel holds about 83,000 compounds, 20% with a hit somewhere; the sample as a whole holds those more often.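 Negative percent growth values reflect cell death: -40 means 40% of the cells present at the start died, and -100 means all died.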 Unmarked numbers belong to inactive results. The source made the active and inactive calls. How the source made its calls: active means growth percent below 10; inactive means the rest.

Key:
Test in all cases: NCI-60 one-dose screen, 48 h (100 = growth as untreated, 0 = no growth, -100 = all killed)
SR leukemia = conditions: 10 µM unless noted
RPMI-8226 leukemia = conditions: 10 µM unless noted
OVCAR-8 ovarian = conditions: 10 µM unless noted
OVCAR-5 ovarian = conditions: 10 µM unless noted
OVCAR-4 ovarian = conditions: 10 µM unless noted
SK-OV-3 ovarian = conditions: 10 µM unless noted
IGROV1 ovarian = conditions: 10 µM unless noted
OVCAR-3 ovarian = conditions: 10 µM unless noted
HS 578T breast = conditions: 10 µM unless noted
NCI/ADR-RES ovarian = conditions: 10 µM unless noted
T-47D breast = conditions: 10 µM unless noted
BT-549 breast = conditions: 10 µM unless noted
MDA-MB-435 melanoma = conditions: 10 µM unless noted
SW-620 colon = conditions: 10 µM unless noted
MCF7 breast = conditions: 10 µM
HCC-2998 colon = conditions: 10 µM unless noted
KM12 colon = conditions: 10 µM unless noted
HCT-116 colon = conditions: 10 µM unless noted

SMILES | growth (SR leukemia) | growth (RPMI-8226 leukemia) | growth (OVCAR-8 ovarian) | growth (OVCAR-5 ovarian) | growth (OVCAR-4 ovarian) | growth (SK-OV-3 ovarian) | growth (IGROV1 ovarian) | growth (OVCAR-3 ovarian) | growth (HS 578T breast) | growth (NCI/ADR-RES ovarian) | growth (T-47D breast) | growth (BT-549 breast) | growth (MDA-MB-435 melanoma) | growth (SW-620 colon) | growth (MCF7 breast) | growth (HCC-2998 colon) | growth (KM12 colon) | growth (HCT-116 colon)
O=C(/C=C/C=C/c1ccccc1)c1ccco1 | 16.7% | 10.8% | 89.1% | 108% | 78.7% | 105% | 64.8% | 85.6% | 62.6% | 91.3% | 67.5% | 113% | 92.8% | 62.4% | 26.1% | 114% | 86.8% | –
CCOC(=O)/C(=C\c1ccc(-c2ccccc2)cc1)C(C)=O | 95.9% | 105% | 113% | 96.7% | 105% | 116% | 101% | 98.2% | 103% | 103% | 105% | 98.8% | – | 101% | 93.3% | 95.2% | 104% | 103%
NC(=O)/C=C/C(=O)c1c(Cl)cccc1Cl | -42% (active) | -34.7% (active) | -67.4% (active) | -99.6% (active) | -67.4% (active) | 59% | -57.5% (active) | -81.3% (active) | -7.11% (active) | -59.4% (active) | -62.4% (active) | -42.4% (active) | – | -71% (active) | -68.9% (active) | -98.6% (active) | – | -100% (active)
NC(N)=N/N=C/c1ccc([N+](=O)[O-])o1 | 98.3% | 78.7% | 79.7% | 123% | 82.8% | 116% | 98% | 83.1% | – | 99.5% | 96.7% | 94.5% | 115% | 105% | 72.4% | 88% | – | –
O=C1N[C@H]2[C@H](CS[C@H]2CCCCC(=O)N(CCP(c2ccccc2)c2ccccc2)CCP(c2ccccc2)c2ccccc2)N1 | 102% | 57% | 95.1% | 95.2% | 87.9% | 111% | -47.4% (active) | 0.222% (active) | – | 101% | 74.8% | 96.9% | 96.1% | 88.7% | 20.9% | 88.9% | – | 35.5%
Cc1cc(C(C)(CC(C)C)c2ccc(O)c(C)c2)ccc1O | 94.6% | 86.3% | 91.2% | 113% | 94.8% | 97% | 103% | 106% | 129% | 105% | 86.8% | 109% | – | 117% | 115% | 103% | 107% | 93.9%
CNC(=O)N/N=C/c1ccc([N+](=O)[O-])o1 | 82.8% | 83.6% | 96.5% | 110% | 108% | 109% | 98.1% | 103% | 98.1% | 108% | 104% | 110% | – | 105% | 95.3% | 106% | 92.2% | 94.8%
O=Nc1ccccc1N=O | 63.8% | 86.7% | 89.4% | 105% | 88.9% | 116% | 91.1% | 118% | – | 81.2% | 94.3% | 92.7% | 87.3% | 77.5% | 65.1% | 93.9% | – | 92.8%
